Experimental findings from PubChem BioAssay (Tox21) are described below.

Molecules are shown by their SMILES. Unmarked numbers belong to inactive results. Results filed as inconclusive are left out. Active and inactive are the calls of the source. Calls follow the shape of the dose curve; as a rule, active = well fitted curve in the direction sought with a large enough effect in the repeat runs; inconclusive = weak or mixed curves; inactive = no such curve, though single readings can be large; an effect the other way counts as inactive or inconclusive.

A short description of assay [1]: Caspase-3/7 induction in HepG2 cells by small molecules, qHTS assay (AID 1346978). Also: nearly all actives have a fitted effect of over 15% in size. In outline: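 Caspase-3/7 induction was measured by Caspase-Glo 3/7 luminescence (30 min, room temperature) after a 17 hr compound exposure of wild-type HepG2 cells seeded at 2,000 per well and pre-incubated 5 hr.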
Assay [2] in a line: Caspase-3/7 induction in CHO-K1 cells by small molecules, qHTS assay (AID 1346980). Also: nearly all actives have a fitted effect of over 15% in size. In outline:
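Luminescent Caspase-Glo 3/7 read (30min, room temperature) quantified apoptosis induction. Cells were wild-type CHO-K1, treated with compound for 17hr at 37 C and 5% CO2.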

A short description of assay [3]: Caspase-3/7 induction in HepG2 cells by small molecules, qHTS cell viability counter screen (AID 1346981). Also: series mostly up to about 92 µM; nearly all actives have a fitted effect of over 30% in size. In outline: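 Cell viability is measured as a cytotoxicity counter screen alongside the Caspase-Glo 3/7 readout in identical wells. Wild-type HepG2 cells are treated with test compounds for 16 hr at 37 C before CellTiter-Fluor addition and a 1-hr incubation.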

Assay [4] deals with Cytochrome P450 2D6 (Homo sapiens) (UniProt P10635). The assay can be described thus: Cytochrome P450 Family 2 Subfamily D Member 6 (CYP2D6) small molecule antagonists: luciferase reporter qHTS assay (AID 1671196). Also: nearly all actives have a fitted effect of over 50% in size. Also: potency is read from the fitted curve at half-maximal effect. The method in brief: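 Enzyme and proluciferin substrate were first combined with test chemical for 10 min at room temperature. Adding NADPH regeneration solution started a 1 h reaction, stopped with luciferin detection reagent and read by luminescence 20 min later.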

In assay [5] the target is Cytochrome P450 2C9 (Homo sapiens) (UniProt P11712). The assay can be described thus: Cytochrome P450 Family 2 Subfamily C Member 9 (CYP2C9) small molecule antagonists: luciferase reporter qHTS assay (AID 1671198). Also: nearly all actives have a fitted effect of over 50% in size. Also: potency is read from the fitted curve at half-maximal effect. The method in brief:
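Enzyme-substrate mix preincubated with compound 10 min at room temperature; reaction started with NADPH regeneration solution, 1 h 37C. Luminescent luciferin product read after 20 min detection reagent.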

Assay [6] deals with Cytochrome P450 1A2 (Homo sapiens) (UniProt P05177). The experiment in a line: Cytochrome P450 Family 1 Subfamily A Member 2 (CYP1A2) small molecule antagonists: luciferase reporter qHTS assay (AID 1671199). Also: nearly all actives have a fitted effect of over 50% in size. Also: potency is read from the fitted curve at half-maximal effect. In outline:
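Compounds were incubated with CYP1A2 and a luminogenic proluciferin substrate for 10 min at room temperature before the reaction was started with NADPH regeneration solution. After 1 h, detection reagent was added and light output, proportional to CYP activity, was recorded.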

For assay [7], the target named is Voltage-gated inwardly rectifying potassium channel KCNH2 (Homo sapiens) (UniProt Q12809). The experiment in a line: Human Ether-a-go-go-Related Gene (hERG) channel small molecule antagonists: fluorescence cell-based qHTS assay (AID 1671200). Also: nearly all actives have a fitted effect of over 50% in size. Also: potency is read from the fitted curve at half-maximal effect. The method in brief: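 In this thallium-flux screen, overnight-cultured U2OS cells bearing the channel are dye-loaded in darkness for an hour, rested 10 min at room temperature, and then monitored kinetically at 480/540 nm for two minutes post-stimulus.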

Assay [8] concerns the target Cytochrome P450 3A4 (Homo sapiens) (UniProt P08684). The assay can be described thus: Cytochrome P450 Family 3 Subfamily A Member 4 (CYP3A4) small molecule antagonists: luciferase reporter qHTS assay (AID 1671201). Also: nearly all actives have a fitted effect of over 50% in size. Also: potency is read from the fitted curve at half-maximal effect. The method in brief: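 CYP3A4 activity was followed with a P450-Glo proluciferin substrate. Test compounds in DMSO were preincubated 10 min; NADPH regeneration then ran 1 h, and light output was read 20 min after detection reagent.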

Assay [9] in a line: Caspase-3/7 induction in CHO-K1 cells by small molecules, qHTS cell viability counter screen (AID 1346979). Also: nearly all actives have a fitted effect of over 35% in size. Also: potency is read from the fitted curve at half-maximal effect. In outline:
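Following a 5hr settling period, CHO-K1 cells at 1,500 per well received DMSO-dissolved compounds. Cell viability was quantified 16hr later by CellTiter-Fluor fluorescence, measured after 1hr with reagent at 37C.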

The target of assay [10] is Nuclear receptor subfamily 1 group I member 2 (Rattus norvegicus) (UniProt Q9R1A7). The assay can be described thus: Rat pregnane X receptor (rPXR) activation by small molecules, qHTS assay (AID 1346983). Also: nearly all actives have a fitted effect of over 20% in size. To be noted: rPXR luciferase reporter cells, One-Glo luminescence, 24 h; max activation: stronger effect = higher value. In outline: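 Luminescent readout (One-Glo luciferase, 30 min room temperature) followed 24 hr compound treatment at 37 C of rPXR cells plated 2,000 per well and preincubated 5hr; qHTS format with compounds delivered in DMSO.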

Assay [11] deals with Nuclear receptor subfamily 1 group I member 2 (Homo sapiens) (UniProt O75469). The assay can be described thus: CYP3A4 induction through human pregnane X receptor (PXR) by small molecules, qHTS assay (AID 1346984). Also: nearly all actives have a fitted effect of over 40% in size. The method in brief: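 Quantitative HTS in DPX-2 cells, i.e. HepG2 transfected with PXR response element and CYP3A4-promoter luciferase. Compounds in DMSO incubated 24hr at 37C; then P450-Glo CYP3A4 substrate, 3uM final, 3hr; One-Glo luminescence.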

Assay [12] shares this target. The assay can be described thus: Human pregnane X receptor (PXR) activation by small molecules, qHTS assay (AID 1346985). Also: nearly all actives have a fitted effect of over 40% in size. Also: potency is read from the fitted curve at half-maximal effect. In outline: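 DPX-2 cells (HepG2 co-transfected with a PXR response element and a CYP3A4-promoter luciferase construct) were seeded at 2,000 per well, rested 5 hr at 37C, then exposed to DMSO-dissolved compounds for 24 hr. Activation was read as luciferase luminescence.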

Assay [13] shares this target. The assay can be described thus: Human pregnane X receptor (PXR) small molecule agonists, qHTS assay (AID 1346982). Also: nearly all actives have a fitted effect of over 35% in size. Also: potency is read from the fitted curve at half-maximal effect. The method in brief: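 Cells: HepG2 stably carrying PXR-Luc. Medium held 5% charcoal-stripped FBS. Compounds in DMSO added after 5 hr plating, incubated 24 hr, then luminescence quantified with ONE-Glo.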
The target of assay [14] is Cytochrome P450 2C19 (Homo sapiens) (UniProt P33261). The assay can be described thus: Cytochrome P450 Family 2 Subfamily C Member 19 (CYP2C19) small molecule antagonists: luciferase reporter qHTS assay (AID 1671197). Also: nearly all actives have a fitted effect of over 65% in size. Also: potency is read from the fitted curve at half-maximal effect. In outline:
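Quantitative high-throughput screen of the Tox21 library using CYP2C19 with proluciferin substrate. Reaction: NADPH regeneration, 37C, 1 h, after 10 min compound preincubation at room temperature. Readout: luminescence.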
% is scaled to controls: 0 for no effect and ±100 for the full control effect.

Nuclear receptor subfamily 1 group I member 2 (Rattus norvegicus), sequence (Q9R1A7 whole entry, looked up): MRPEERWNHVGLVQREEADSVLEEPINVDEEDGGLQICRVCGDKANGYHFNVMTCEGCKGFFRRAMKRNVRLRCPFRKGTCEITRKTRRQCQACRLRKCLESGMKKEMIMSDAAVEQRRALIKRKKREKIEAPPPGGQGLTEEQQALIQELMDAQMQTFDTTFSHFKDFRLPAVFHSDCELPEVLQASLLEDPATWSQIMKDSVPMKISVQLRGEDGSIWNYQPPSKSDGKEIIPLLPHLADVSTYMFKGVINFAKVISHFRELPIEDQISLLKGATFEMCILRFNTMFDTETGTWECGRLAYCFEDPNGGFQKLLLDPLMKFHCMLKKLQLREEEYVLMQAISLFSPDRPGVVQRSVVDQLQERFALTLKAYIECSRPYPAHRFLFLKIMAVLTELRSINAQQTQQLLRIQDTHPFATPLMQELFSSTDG
Cytochrome P450 1A2 (Homo sapiens), sequence (P05177 whole entry, looked up): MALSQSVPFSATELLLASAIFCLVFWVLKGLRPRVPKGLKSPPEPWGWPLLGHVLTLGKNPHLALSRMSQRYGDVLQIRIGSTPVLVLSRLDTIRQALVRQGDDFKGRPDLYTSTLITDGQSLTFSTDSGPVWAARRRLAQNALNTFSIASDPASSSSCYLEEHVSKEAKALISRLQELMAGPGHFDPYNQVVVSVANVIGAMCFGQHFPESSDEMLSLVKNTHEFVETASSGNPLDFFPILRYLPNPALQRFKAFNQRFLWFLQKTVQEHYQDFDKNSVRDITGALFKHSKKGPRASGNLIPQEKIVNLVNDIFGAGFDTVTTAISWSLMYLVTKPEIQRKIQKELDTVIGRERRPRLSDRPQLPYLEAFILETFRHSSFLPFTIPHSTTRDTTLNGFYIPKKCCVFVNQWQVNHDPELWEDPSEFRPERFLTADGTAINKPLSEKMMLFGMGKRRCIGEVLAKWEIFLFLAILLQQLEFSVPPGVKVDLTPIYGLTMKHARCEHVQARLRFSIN
Cytochrome P450 3A4 (Homo sapiens), sequence (P08684 whole entry, looked up): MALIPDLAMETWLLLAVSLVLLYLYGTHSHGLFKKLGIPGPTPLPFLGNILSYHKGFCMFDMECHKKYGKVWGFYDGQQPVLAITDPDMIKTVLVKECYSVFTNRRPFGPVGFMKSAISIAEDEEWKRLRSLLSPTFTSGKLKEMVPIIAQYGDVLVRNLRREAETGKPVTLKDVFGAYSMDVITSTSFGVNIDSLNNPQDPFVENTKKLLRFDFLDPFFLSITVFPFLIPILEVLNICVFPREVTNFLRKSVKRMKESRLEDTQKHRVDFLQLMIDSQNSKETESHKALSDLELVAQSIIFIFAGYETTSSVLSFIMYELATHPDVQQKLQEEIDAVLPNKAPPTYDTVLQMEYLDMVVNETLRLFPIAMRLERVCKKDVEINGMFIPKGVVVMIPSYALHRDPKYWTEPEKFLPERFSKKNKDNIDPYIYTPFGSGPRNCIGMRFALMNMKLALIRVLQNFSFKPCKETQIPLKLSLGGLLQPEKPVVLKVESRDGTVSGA
Voltage-gated inwardly rectifying potassium channel KCNH2 (Homo sapiens), sequence (Q12809 whole entry, looked up): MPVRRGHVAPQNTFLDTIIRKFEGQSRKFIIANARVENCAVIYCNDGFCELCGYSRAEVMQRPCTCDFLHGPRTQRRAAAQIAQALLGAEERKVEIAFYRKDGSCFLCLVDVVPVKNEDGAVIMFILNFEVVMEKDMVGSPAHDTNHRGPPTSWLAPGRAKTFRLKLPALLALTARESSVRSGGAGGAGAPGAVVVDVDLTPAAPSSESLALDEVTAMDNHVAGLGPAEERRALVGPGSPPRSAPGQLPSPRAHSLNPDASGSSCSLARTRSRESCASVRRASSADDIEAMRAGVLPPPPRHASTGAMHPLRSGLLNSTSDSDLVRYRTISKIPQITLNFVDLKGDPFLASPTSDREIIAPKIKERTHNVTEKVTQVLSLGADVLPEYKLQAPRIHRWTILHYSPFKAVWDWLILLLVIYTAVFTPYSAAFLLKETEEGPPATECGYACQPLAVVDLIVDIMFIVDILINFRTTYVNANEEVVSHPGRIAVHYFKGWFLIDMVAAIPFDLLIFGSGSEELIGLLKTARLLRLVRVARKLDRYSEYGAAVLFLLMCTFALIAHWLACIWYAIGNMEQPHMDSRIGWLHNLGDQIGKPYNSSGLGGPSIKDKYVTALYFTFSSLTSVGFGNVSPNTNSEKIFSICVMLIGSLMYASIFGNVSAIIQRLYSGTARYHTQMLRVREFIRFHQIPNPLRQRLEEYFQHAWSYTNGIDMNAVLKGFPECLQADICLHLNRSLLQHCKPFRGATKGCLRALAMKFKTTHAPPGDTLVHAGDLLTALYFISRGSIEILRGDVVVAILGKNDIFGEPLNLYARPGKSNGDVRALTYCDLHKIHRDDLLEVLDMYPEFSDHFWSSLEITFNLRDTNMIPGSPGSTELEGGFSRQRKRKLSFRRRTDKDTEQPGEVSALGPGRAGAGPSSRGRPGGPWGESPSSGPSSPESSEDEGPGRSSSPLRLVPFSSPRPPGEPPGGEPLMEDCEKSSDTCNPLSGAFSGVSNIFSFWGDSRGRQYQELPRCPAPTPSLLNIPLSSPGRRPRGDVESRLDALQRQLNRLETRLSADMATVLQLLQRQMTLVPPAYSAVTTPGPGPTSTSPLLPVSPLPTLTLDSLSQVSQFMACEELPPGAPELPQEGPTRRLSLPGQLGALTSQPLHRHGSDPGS
Cytochrome P450 2C9 (Homo sapiens), sequence (P11712 whole entry, looked up): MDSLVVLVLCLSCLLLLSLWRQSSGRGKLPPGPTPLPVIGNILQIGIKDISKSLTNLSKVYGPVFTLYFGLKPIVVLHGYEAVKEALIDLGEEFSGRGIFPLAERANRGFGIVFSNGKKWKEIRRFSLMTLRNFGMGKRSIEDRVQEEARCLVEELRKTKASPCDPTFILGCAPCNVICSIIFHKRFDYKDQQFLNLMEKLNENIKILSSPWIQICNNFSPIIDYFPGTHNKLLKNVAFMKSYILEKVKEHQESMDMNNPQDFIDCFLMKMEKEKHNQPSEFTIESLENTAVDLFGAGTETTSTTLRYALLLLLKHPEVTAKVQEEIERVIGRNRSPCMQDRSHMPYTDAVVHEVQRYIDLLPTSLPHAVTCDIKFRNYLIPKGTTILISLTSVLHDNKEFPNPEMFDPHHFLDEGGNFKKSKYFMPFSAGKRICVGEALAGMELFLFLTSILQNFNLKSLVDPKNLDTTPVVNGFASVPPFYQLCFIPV
Nuclear receptor subfamily 1 group I member 2 (Homo sapiens), sequence (O75469 whole entry, looked up): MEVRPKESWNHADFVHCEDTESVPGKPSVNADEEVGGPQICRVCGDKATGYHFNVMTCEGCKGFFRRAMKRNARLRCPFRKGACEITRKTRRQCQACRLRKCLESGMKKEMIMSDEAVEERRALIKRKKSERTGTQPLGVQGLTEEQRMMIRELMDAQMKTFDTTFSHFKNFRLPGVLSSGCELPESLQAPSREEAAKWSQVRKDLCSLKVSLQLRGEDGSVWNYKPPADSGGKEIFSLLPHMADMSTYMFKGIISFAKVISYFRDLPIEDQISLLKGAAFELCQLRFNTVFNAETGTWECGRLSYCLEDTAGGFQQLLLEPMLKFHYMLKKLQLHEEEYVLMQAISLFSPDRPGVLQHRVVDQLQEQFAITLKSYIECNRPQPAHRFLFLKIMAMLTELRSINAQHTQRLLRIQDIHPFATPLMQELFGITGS
Cytochrome P450 2D6 (Homo sapiens), sequence (P10635 whole entry, looked up): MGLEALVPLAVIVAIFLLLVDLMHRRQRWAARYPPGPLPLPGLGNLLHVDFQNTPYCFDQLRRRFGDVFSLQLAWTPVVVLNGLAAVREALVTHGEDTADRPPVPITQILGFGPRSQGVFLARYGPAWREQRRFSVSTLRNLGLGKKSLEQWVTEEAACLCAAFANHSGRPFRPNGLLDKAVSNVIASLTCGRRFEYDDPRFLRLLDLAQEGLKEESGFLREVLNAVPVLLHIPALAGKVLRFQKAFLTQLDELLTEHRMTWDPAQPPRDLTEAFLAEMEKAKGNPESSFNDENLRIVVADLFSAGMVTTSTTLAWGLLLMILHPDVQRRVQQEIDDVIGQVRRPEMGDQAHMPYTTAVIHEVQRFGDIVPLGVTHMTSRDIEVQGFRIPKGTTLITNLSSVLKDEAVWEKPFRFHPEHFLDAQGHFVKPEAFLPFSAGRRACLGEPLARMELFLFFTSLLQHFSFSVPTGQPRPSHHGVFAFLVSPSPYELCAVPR
Cytochrome P450 2C19 (Homo sapiens), sequence (P33261 whole entry, looked up): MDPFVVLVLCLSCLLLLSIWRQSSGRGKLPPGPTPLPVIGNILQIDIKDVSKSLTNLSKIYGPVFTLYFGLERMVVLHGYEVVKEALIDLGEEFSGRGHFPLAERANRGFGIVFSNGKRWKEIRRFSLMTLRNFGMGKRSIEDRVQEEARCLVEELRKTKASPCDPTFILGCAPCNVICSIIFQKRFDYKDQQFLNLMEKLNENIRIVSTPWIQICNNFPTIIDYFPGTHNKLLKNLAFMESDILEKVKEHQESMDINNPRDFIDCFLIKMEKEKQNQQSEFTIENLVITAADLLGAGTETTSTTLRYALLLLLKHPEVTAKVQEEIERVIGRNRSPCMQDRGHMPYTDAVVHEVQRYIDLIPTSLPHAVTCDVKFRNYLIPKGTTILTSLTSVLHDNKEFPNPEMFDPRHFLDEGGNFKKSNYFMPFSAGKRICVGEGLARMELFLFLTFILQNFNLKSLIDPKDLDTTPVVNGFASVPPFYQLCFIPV

Consider `O=C=Nc1cccc(C(F)(F)F)c1`, for which the Potency entry in assay [1], in [2], in [3], in [4], in assay [5] and in assay [6] was “inactive” throughout. In addition, the Potency entry in assay [7] and in [8] was “inactive” in each case.

As to `COc1ccccc1N1CCN(CCCCNC(=O)c2ccc(-c3ccc(C(C)=O)cc3)cc2)CC1`, the Potency entry in assay [1], in [9], in assay [2], in [11], in assay [12] and in assay [5] was “inactive” each time. Moreover, the Potency entry in [6] and in [8] was “inactive” throughout. The max activation in [10] was -3.31%. Further, the figures for the Potency in assay [4] and in [7] were 2.19 µM (active) and 3.79 µM (active), respectively.

Regarding `COc1ccccc1Oc1c(NS(=O)(=O)c2ccc(C(C)(C)C)cc2)nc(-c2ncccn2)nc1OCCO`, the Potency result in [1], in assay [2], in assay [6] and in [8] was “inactive” throughout.

Regarding `Brc1cc(Br)c(Oc2cc(Br)c(Br)cc2Br)cc1Br`, the Potency result in assay [1], in assay [9], in [3], in assay [4], in assay [6] and in assay [7] was “inactive” in each case. For the same compound, the Potency entry in assay [8] was “inactive”. In addition, the Potency in [13] is 29.9 µM (active); in assay [14], 13.8 µM (active).

Turning to `N#[N+]c1ccc2c(S(=O)(=O)[O-])cccc2c1O`, the Potency result in assay [1], in [2], in assay [3], in assay [13] and in assay [7] was “inactive” throughout. For the same compound, the Potency in assay [4] was 31.7 µM (active); in [14] it was 20 µM (active); in [5] it was 39.9 µM (active).

Take `COc1ccccc1N1CCN(CC(O)COc2cccc3ccccc23)CC1` (configuration not stated): the Potency result in assay [1], in [2] and in assay [8] was “inactive” each time. The results for the Potency in assay [4] and in assay [7] were 1.55 µM (active) and 1.9 µM (active), respectively.

Turning to `Oc1cccc(O)c1O`, the Potency entry in [1], in assay [11], in assay [12], in assay [7] and in assay [8] was “inactive” throughout. Besides, the Potency is 60.6 µM (active) in [13] and 70.4 µM (active) in [14]. Further, in assay [10], the max activation was -5.99%.

For the compound `CC(C)(c1ccccc1)c1ccccc1`, the Potency result in assay [1], in assay [9], in [3], in assay [14], in assay [5] and in [8] was “inactive” throughout.

As for `COC(=O)[C@H]1[C@H]2C[C@@H]3c4[nH]c5cc(OC)ccc5c4CCN3C[C@H]2C[C@@H](OC(=O)/C=C/c2ccc(O)c(OC)c2)[C@@H]1OC`, the Potency entry in assay [1], in assay [4], in [14] and in assay [6] was “inactive” throughout. Besides, the Potency in [9] was 26.6 µM (active); in assay [13] it was 11.9 µM (active); in [7], 0.848 µM (active).

On to `O=C1c2ccccc2C(=O)N1CCc1noc(-c2ccc(CN3CCCCCC3)s2)n1`, for which the Potency result in assay [1] and in [2] was “inactive” throughout. In addition, the Potency is 14.1 µM (active) in assay [13]; 8.19 µM (active) in assay [4]; 8.19 µM (active) in assay [14]; 20.6 µM (active) in assay [5]; 20.1 µM (active) in assay [7]; 0.231 µM (active) in assay [8].

On to `C/C=C/C=C/C=O`, for which the Potency entry in [1], in [9], in assay [2], in assay [13], in assay [5] and in assay [6] was “inactive” each time. The Potency entry in assay [7] and in assay [8] was “inactive” in each case.

Consider `CCCCCCCCOc1ccc(C(=O)O)cc1`, for which the Potency entry in [1], in assay [2], in assay [3], in assay [4], in [6] and in [7] was “inactive” in each case. The Potency result in [8] is “inactive”. The Potency in assay [13] was 60.4 µM (active); in [14] it was 49.7 µM (active).

For `CC1=Nc2ccc3ccccc3c2C1(C)C`, the Potency entry in assay [1], in [2], in [7] and in assay [8] was “inactive” each time. For the same compound, the Potency was 30.6 µM (active) in assay [13], 35.6 µM (active) in assay [4], 8.94 µM (active) in [14] and 20 µM (active) in [6].

Regarding `C[C@@]12CCC[C@H]1[C@@H]1CC[C@H]3C[C@@H](O)CC[C@]3(C)[C@H]1CC2`, the Potency entry in assay [1], in [2], in assay [3], in assay [4] and in assay [6] was “inactive” each time. In [14], the Potency was 7.76 µM (active).

Take `CCOc1ccc(Cc2nccc3cc(OCC)c(OCC)cc23)cc1OCC`: the Potency result in assay [1] and in assay [6] was “inactive” in each case. Further, the Potency was 11.9 µM (active) in assay [9], 3.35 µM (active) in assay [13], 7.76 µM (active) in assay [14] and 4.9 µM (active) in assay [5]. The max activation in assay [10] is -4.93%.

`CCCCN(CCN(CCCC)C(=O)N1CCOCC1)C(=O)N1CCOCC1`: the Potency entry in assay [1], in [9], in assay [2], in assay [4], in assay [5] and in [6] was “inactive” each time.

For `CCn1cc(C(=O)O)c(=O)c2cc(F)c(N3CCNCC3)cc21`, the Potency result in assay [1], in assay [2], in assay [3], in assay [13], in [11] and in assay [5] was “inactive” in each case. Moreover, the Potency entry in assay [6], in assay [7] and in [8] was “inactive” each time. In addition, the max activation in assay [10] was 7.46%.

As to `CCCC(=O)C(=O)O`, the Potency result in assay [1], in assay [9], in assay [3], in assay [13], in [14] and in assay [5] was “inactive” throughout. Besides, the Potency result in assay [7] and in assay [8] was “inactive” each time. In assay [4], the Potency is 35.6 µM (active).

On to `Clc1ccc(Nc2nnc(Cc3ccncc3)c3ccccc23)cc1`, for which the Potency result in [1], in assay [2], in [11] and in [7] was “inactive” throughout. Further, the Potency in [13] was 29.8 µM (active); in assay [12] it was 3.98 µM (active); in assay [4] it was 17.4 µM (active); in assay [5], 1.55 µM (active); in assay [6], 1.44 µM (active). Besides, the max activation in assay [10] was 1.3%.
